# Compound activity as filed in PubChem BioAssay.
# Rows were chosen to be rich in hits. Some 3.5% of all compounds tested hit in one or more screens of this group.
# BoNT-F LC inh: blocks Botulinum neurotoxin F light chain protease; 360,000 compounds, 0.22% hits; Multiplex microsphere protease cleavage assay, flow cytometry; inhibition, % at 10 µM; in the data active = inhibition above about 35%, passing the limit was not always enough; inconclusive = no clear call, values can overlap the other calls; note: plate controls were buffer without enzyme for full effect and enzyme alone for no effect
# Bead autofluor: flagged as autofluorescent in microsphere protease counterscreen | compound autofluorescence counterscreen, microsphere flow cytometry; hits give high values | fluorescence intensity (concentration not given with the values) | 360,000 compounds, 3.1% hits; in the data active = fluorescence intensity above about 16000; inconclusive = no clear call, values can overlap the other calls
# Anthrax LF prot: blocks Bacillus anthracis lethal factor protease. P15917. multiplex microsphere protease cleavage assay, LF. inhibition, % at 10 µM. 360,000 compounds, 0.12% hits. AID 588501; note: plate controls were buffer without enzyme for full effect and enzyme alone for no effect
# Target sequence (P15917 whole entry, looked up): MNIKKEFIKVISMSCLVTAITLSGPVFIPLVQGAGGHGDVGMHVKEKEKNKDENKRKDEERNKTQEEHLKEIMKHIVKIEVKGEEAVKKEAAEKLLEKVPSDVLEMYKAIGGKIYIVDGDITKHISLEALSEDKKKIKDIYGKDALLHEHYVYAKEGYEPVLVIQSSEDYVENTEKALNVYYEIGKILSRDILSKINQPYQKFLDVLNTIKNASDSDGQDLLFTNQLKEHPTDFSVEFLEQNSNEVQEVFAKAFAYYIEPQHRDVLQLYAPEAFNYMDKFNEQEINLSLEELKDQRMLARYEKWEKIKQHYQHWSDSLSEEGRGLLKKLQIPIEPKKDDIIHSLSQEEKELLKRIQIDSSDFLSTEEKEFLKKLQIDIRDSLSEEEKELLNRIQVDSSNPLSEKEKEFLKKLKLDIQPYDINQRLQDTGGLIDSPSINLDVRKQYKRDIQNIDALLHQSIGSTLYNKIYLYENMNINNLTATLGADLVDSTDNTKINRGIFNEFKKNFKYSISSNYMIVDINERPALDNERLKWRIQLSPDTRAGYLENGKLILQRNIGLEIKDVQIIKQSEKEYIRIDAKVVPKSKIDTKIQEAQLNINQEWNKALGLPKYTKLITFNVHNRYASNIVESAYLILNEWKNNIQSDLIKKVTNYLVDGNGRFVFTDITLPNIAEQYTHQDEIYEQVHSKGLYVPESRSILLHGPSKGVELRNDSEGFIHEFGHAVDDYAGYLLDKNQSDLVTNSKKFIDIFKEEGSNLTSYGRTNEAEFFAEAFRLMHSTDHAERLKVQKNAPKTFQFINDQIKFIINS
# BoNT-A LC inh2: BoNT A light chain protease inhibition; 360,000 compounds, 0.17% hits; multiplex microsphere protease substrate cleavage, flow cytometry; inhibition, % at 10 µM; note: plate controls were buffer without enzyme for full effect and enzyme alone for no effect
# Active calls of the source: *; ? = inconclusive. Cut-off read from the data, not from the text of the source, unless noted: active = inhibition above about 30%; inconclusive = no clear call, values can overlap the other calls; inactive = below that.
SMILES,BoNT-F LC inh,Bead autofluor,Anthrax LF prot,BoNT-A LC inh2
Cc1nonc1NC(=O)CSc1nc(C2CCCCC2)nc2ccccc12,3,9439,-8,-1
COc1nc(NCc2cccnc2)nc(OC)n1,-5,16316*,1,?
CCOC(=O)CN1C(=O)C(CC)Oc2ccc(Cl)cc21 (stereo not drawn),-5,21455*,-1,-4
O=C(Nc1ccccc1C(=O)NCc1ccco1)c1ccco1,-4,17328*,-1,-2
CCOC(=O)C(=O)c1cn(C2OCC(OC(C)=O)C(OC(C)=O)C2OC(C)=O)c2ccccc12 (stereo not drawn),6,2112,2,2
CCN1CCC(NC(=O)c2cc(OC)c(OC)cc2OC)CC1,-6,21698*,0,?
COc1ccc(CN2CC(C(=O)NCCc3ccc(C)cc3)CC2=O)cc1 (stereo not drawn),2,20337*,-1,1
CN1C(=O)c2ccc(C(=O)NCc3ccc4c(c3)OCO4)cc2C1=O,-7,2107,0,-1
O=C(Cc1cccc(C(F)(F)F)c1)NCc1ccc(Cl)cc1Cl,-9,2297,-5,0
COc1ccc([N+](=O)[O-])cc1NC(=O)CSc1nncn1-c1ccccc1,-10,1902,-7,-1
O=C(COc1ccc(S(=O)(=O)N2CCOCC2)cc1)N1CCN(c2ccccc2)CC1,0,5618,2,1
CCOC(=O)/C=C1\CC(=O)Nc2nonc2N1,1,22714*,1,1
CCCCOc1ccc(-c2nc(=S)[nH][nH]2)cc1,0,16673*,-1,?
COc1cc(/C=C/C(=O)/C=C(O)/C=C/c2ccc(O)c(OC)c2)ccc1O,-1,4422,10,32*
COC(=O)c1ccccc1S(=O)(=O)Oc1ccc(-c2ccc(C(=O)O)cc2)cc1,37*,3745,-14,-3
O=C1c2ccccc2C(=O)c2c([N+](=O)[O-])ccc(O)c21,?,3556,6,1
CCNC(=O)COc1ccc(-c2ccccc2)cc1,-5,10702,3,0
COC(=O)c1cc(C)sc1NC(=O)c1cccnc1,-10,24838*,-1,-7
COc1ccc(N(C(=O)Cn2nnc(-c3ccccc3F)n2)C(C(=O)NCC2CCCO2)c2ccc(Cl)cc2)cc1 (stereo not drawn),-5,3580,2,0
COC(=O)c1c(NC(=O)c2cccnc2)sc(C)c1C,-6,4650,-1,0
CC(C)Cn1cc(F)c(=O)n(CC(C)C)c1=O,7,3694,-6,0
CCc1cc(C(=O)NNC(=S)Nc2cc(C)ccc2C)cs1,1,23483*,1,-1
Cc1ccnc(N2CCC(C(=O)NNC(=O)c3ccncc3)CC2)n1,-4,3222,-5,0
CC(C)C[C@@H](C(=O)NC1CCN(Cc2ccccc2)CC1)N1C(=O)N2CCc3c([nH]c4ccccc34)[C@@]2(C)C1=O,8,8255,-1,0
C/C(=N\NS(=O)(=O)c1ccc(Cl)c([N+](=O)[O-])c1)c1ccc(C)o1,1,3900,3,0
SMILES,BoNT-F LC inh,Bead autofluor,Anthrax LF prot,BoNT-A LC inh2
CCc1nc(OCCN(CC)CC)c2oc3ccccc3c2n1,-8,6107,1,0
O=C(O)CCSSCCC(=O)O,-1,5503,-1,0
COc1ccc(-c2nnc(SCC(N)=O)n2N)cc1,5,10349,4,2
N#Cc1sc2nc(-c3cccs3)cc(-c3ccccc3)c2c1N,0,5933,3,3
Cc1cc(OCc2nn[nH]n2)c2c3c(c(=O)oc2c1)CCC3,6,19295*,-3,3
Cc1cccc(-c2nc(=S)c3c(n2Cc2ccco2)CCCC3)c1,1,22703*,-10,3
O=C(c1ccc(F)cc1)N1CCC(N2CCCCCC2)CC1,-4,16826*,-3,0
Cc1cccc(C)c1OCc1n[nH]c(=S)o1,-6,2660,-8,-1
Cc1nn(CCOc2ccccc2)c(=O)n1-c1cccc(F)c1,8,16398*,-21,7
CC1CN(S(=O)(=O)c2ccc(Cl)c(C(F)(F)F)c2)CC(C)O1 (stereo not drawn),-3,16300*,2,?
COc1ccc(-c2c(C)c3ccc(O)cc3oc2=O)cc1OC,9,5311,0,0
CC(C)(C)NCCOCCOc1ccccc1-c1ccccc1,23,2654,1,3
c1ccc(-c2ccc(C3=Nn4c(nnc4-c4cc(-c5ccccc5)n[nH]4)SC3)cc2)cc1,2,18459*,3,3
Cn1c(=O)c2c(nc(CN3CCN(C(=O)c4ccco4)CC3)n2Cc2cccc(Cl)c2)n(C)c1=O,-1,22343*,0,0
